PubChem BioAssay AID2284376 (EPA ToxCast)
Several values for one entry are separate records, joined by “and”; a condition that tells them apart may be missing. Equal values may be shown once. Activity calls are given as the source filed them. The calls were made as follows: active = hit-call score of the fitted dose curve at least 0.9, where 1 is the maximum; inactive = score below 0.9.

Each molecule was assayed against Peroxisome proliferator-activated receptor gamma (Homo sapiens) (UniProt P37231) (assay: ERF_TW_NR_COA_hPPARG: Eurofins (ERF) Nuclear Receptor (NR) Functional Coactivator Assay for human Peroxisome Proliferator-activated Receptor gamma (PPARg) Agonism, conducted at Taiwan lab site).
Method: ERF_TW_NR_COA_hPPARG is a biochemical, single-readout assay that uses extracted gene-proteins in a cell-free assay. Measurements were taken 16 hours after chemical dosing in a 96-well plate. See PPARgamma Human NHR Functional Agonist Coactivator Assay, Panlabs.ERF_TW_NR_COA_hPPARG is an assay component calculated from the ERF_TW_NR_COA_hPPARG assay. It is designed to measure FRET using a type of binding reporter as detected by fluorescence intensity of rosiglitazone with fluorimetry technology.Data from the assay component ERF_TW_NR_COA_hPPARG was analyzed at the assay endpoint, ERF_TW_NR_COA_hPPARG, in the positive analysis fitting direction relative to DMSO as the negative control and baseline of activity. Using a type of binding reporter, gain-of-signal activity can be used to understand changes in binding as they relate to gene PPARG. To generalize the intended target to other relatable targets, this assay endpoint is annotated to the nuclear receptor intended target family, where the subfamily is non-steroidal.
Human recombinant PPARgamma receptors expressed in insect cells are used. Test compound and/or vehicle is incubated with the 2 nM receptors and coactivator peptide for 180 minutes at room temperature. Determination of the amount of complex formed is read spectrofluorimetrically (excitation: 337 nm, emission: 520/490 nm). Test compound-induced increase fluorescence by 50 percent or more (>/=50%) relative to 1 uM GW1929 response indicates possible PPARgamma receptor agonist activity. Test compound-induced inhibition of 5 nM GW1929-induced fluorescence response by 50 percent or more (>/=50%) indicates receptor antagonist activity.

Peroxisome proliferator-activated receptor gamma (Homo sapiens), sequence (P37231 whole entry, looked up): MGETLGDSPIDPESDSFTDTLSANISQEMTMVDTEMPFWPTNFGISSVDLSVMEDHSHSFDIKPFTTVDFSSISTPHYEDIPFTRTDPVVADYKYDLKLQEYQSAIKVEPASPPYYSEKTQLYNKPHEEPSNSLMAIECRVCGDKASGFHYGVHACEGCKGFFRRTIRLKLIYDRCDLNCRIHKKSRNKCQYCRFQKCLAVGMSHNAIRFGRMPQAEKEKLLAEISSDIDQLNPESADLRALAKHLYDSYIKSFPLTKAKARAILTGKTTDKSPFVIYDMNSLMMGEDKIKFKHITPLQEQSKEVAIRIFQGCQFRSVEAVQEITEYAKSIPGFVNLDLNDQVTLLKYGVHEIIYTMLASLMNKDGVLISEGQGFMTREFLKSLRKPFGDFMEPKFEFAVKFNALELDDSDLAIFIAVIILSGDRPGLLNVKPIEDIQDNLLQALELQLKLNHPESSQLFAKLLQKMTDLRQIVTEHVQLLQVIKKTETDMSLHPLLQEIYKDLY

Row | Structure (SMILES) | outcome | AC50
1 | O=C(O)CCC(F)(F)C(F)(F)C(F)(F)F | inactive | –
2 | NC(=O)c1nc(-c2cccc(-c3cc(F)ccc3OCC(F)(F)C(F)(F)F)c2)n[nH]1 | inactive | –
3 | O=C(CC(=O)C(F)(F)C(F)(F)C(F)(F)F)c1cccs1 | – | 44.4 µM (active) and 43.2 µM (active)
